Values without a mark were called inactive. Results filed as inconclusive are left out. Entries that show only a call come without a potency. Calls of active or inactive are those of the source. Unless noted, the call rests on the fitted dose curve; in most records, active means well fitted curve in the direction sought with a large enough effect in the repeat runs; inconclusive means weak or mixed curves; inactive means no such curve, though single readings can be large; an effect the other way counts as inactive or inconclusive.
How the values were obtained:
[1] = biological target: Estrogen receptor beta (Homo sapiens) (UniProt Q92731); assay: qHTS assay to identify small molecule antagonists of the estrogen receptor beta (ER-beta) signaling pathway (AID 1259378; active means well fitted inhibition curve with a large enough effect in the signal ratio in the repeat runs, not every such curve was filed as active; the % refers to the signal ratio)
Outline: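 Antagonist mode: compounds added to beta-lactamase reporter HEK293T ER-beta-UAS cells stimulated with E2 (1nM final), 16 hr at 37C. LiveBLAzer B/G FRET substrate, 2 hours room temperature, fluorescence read-out.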

[2] = qHTS assay to identify small molecule agonists of the androgen receptor (AR) signaling pathway in the presence of an antagonist - cell viability counter screen (AID 1259379);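 further: MDA-kb2 human breast cancer cells carrying an MMTV luciferase reporter; series mostly up to about 92 µM; nearly all actives have a fitted effect of over 25% in size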
Outline: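 Fluorescence from CellTiter-Fluor, added after 15 hr and read 1 hr later, gave cell viability. Cells were MDA-kb2 exposed to compounds (15 concentrations) in the presence of 3.0uM nilutamide at 37C, 0% CO2.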

[3] = qHTS assay to identify small molecule agonists of the estrogen receptor beta (ER-beta) signaling pathway - cell viability counter screen (AID 1259380); further: nearly all actives have a fitted effect of over 30% in size; further: potency means the concentration at half of the fitted maximal effect
Outline: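 Same-well viability counter screen. Cells: ER-beta-UAS-bla HEK293T, plated 6 hr before compound, in 2% charcoal-stripped FBS. Compound exposure 16 hr, 37C; viability by CellTiter-Glo luminescence after 30 min at room temperature.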

[4] = biological target: Androgen receptor (Homo sapiens) (UniProt P10275); assay: qHTS assay to identify small molecule agonists of the androgen receptor (AR) signaling pathway in the presence of an antagonist (AID 1259381; calls by dose curve; further: nearly all actives have a fitted effect of over 15% in size)
Outline: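 Cells are MDA-kb2 (human breast carcinoma, MMTV-luc, AR/GR responsive). Nilutamide is present at 3.0uM final throughout; compounds are added at 15 concentrations and incubated 16hr at 37C before ONE-Glo luminescence detection.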

[5] = qHTS assay to identify small molecule antagonists of the estrogen receptor beta (ER-beta) signaling pathway - cell viability counter screen (AID 1259382);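 further: HEK293T cells carrying ER-beta-UAS-bla reporter stimulated with estradiol; series mostly up to about 92 µM; nearly all actives have a fitted effect of over 55% in size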
Outline: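 Following a 6 hr plating period, HEK293T cells carrying a UAS-driven beta-lactamase reporter under ER-beta control received compounds and 1nM E2 (final). After 16 hr at 37C and 2 hr substrate loading, CellTiter-Glo luminescence indicated viability.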

[6] = biological target: Estrogen receptor (Homo sapiens) (UniProt P03372); assay: qHTS assay to identify small molecule agonists of the estrogen receptor alpha (ER-alpha) signaling pathway in the presence of an antagonist (AID 1259383; calls by dose curve; further: top concentration of the series differs between compounds; nearly all actives have a fitted effect of over 15% in size)
Outline: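 Cells are hormone-deprived for 5 days (charcoal-stripped FBS, no phenol red), plated for 24hr, spiked with 10.0nM ICI-182,780, then dosed at 15 concentrations. After 22hr at 37C, ONE-Glo luminescence reports ERE-luciferase activity.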

[7] = qHTS assay to identify small molecule agonists or antagonists of the thyroid stimulating hormone receptor (TSHR) signaling pathway - wild type cell line counter screen (AID 1259384; calls by dose curve)
Outline: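 Counter screen in untransfected Hek293: compounds (15-point titration, triplicate) plus phosphodiesterase inhibitor Ro20-1724 added after 18 h plating; 30 min RT. Intracellular cAMP via competitive d2/cryptate immunoassay, 1 h incubation.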

[8] = biological target: Thyrotropin receptor (Homo sapiens) (UniProt P16473); assay: qHTS assay to identify small molecule antagonists of the thyroid stimulating hormone receptor (TSHR) signaling pathway (AID 1259385; calls by dose curve; further: nearly all actives have a fitted effect of over 20% in size; further: potency means the concentration at half of the fitted maximal effect)
Outline: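 Antagonist mode: compound-treated TSHR-expressing HEK293 cells were stimulated with 1.5 ng/mL TSH (final) in presence of Ro20-1724 for 30 min at RT. HTRF cAMP detection after 1 h; each compound tested at 15 concentrations, triplicate.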

[9] = qHTS assay to identify small molecule agonists of the estrogen receptor alpha (ER-alpha) signaling pathway in the presence of an antagonist - cell viability counter screen (AID 1259386);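 further: series mostly up to about 92 µM; cells exposed to compounds for 22 h at 37 °C before the viability read; nearly all actives have a fitted effect of over 30% in size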
Outline: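 Cells are starved of estrogens for 5 days in charcoal-stripped serum, seeded for 24hr and co-treated with ICI-182,780 (10.0nM final) and test compounds. After 22hr at 37C, viability is read as CellTiter-Fluor fluorescence.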

[10] = biological target: Progesterone receptor (Homo sapiens) (UniProt P06401); assay: qHTS assay to identify small molecule agonists of the progesterone receptor (PR) signaling pathway (AID 1346784; calls by dose curve; further: nearly all actives have a fitted effect of over 30% in size)
Outline: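 Reporter assay, GripTite PR-UAS-bla HEK 293T cells: 16 hr exposure to DMSO-dissolved compounds at 37C, 5% CO2, in steroid-depleted (2% charcoal-stripped FBS) medium; beta-lactamase measured by FRET fluorescence.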

[11] = biological target: Progesterone receptor (Homo sapiens) (UniProt P06401); assay: qHTS assay to identify small molecule antagonists of the progesterone receptor (PR) signaling pathway (AID 1346795; active means well fitted inhibition curve with a large enough effect in the signal ratio in the repeat runs, not every such curve was filed as active; the % refers to the signal ratio)
Outline: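 Stimulus R5020 at 1 nM final; cells HEK293T PR-UAS-bla; medium with 2% charcoal-stripped FBS; compound exposure 16 hr at 37C, 5% CO2; detection by FRET beta-lactamase substrate, 2 hr, room temperature.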

[12] = qHTS assay to identify small molecule antagonists of the progesterone receptor (PR) signaling pathway - cell viability counter screen (AID 1346798); further: series mostly up to about 92 µM; nearly all actives have a fitted effect of over 50% in size
Outline: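 In the same plates used for the beta-lactamase readout, cell viability of compound- and R5020-treated PR-UAS-bla HEK293T cells (16 hr, 37C) was assessed by CellTiter-Glo luminescence.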

[13] = qHTS assay to identify small molecule agonists of the progesterone receptor (PR) signaling pathway - cell viability counter screen (AID 1346799; calls by dose curve; further: nearly all actives have a fitted effect of over 45% in size)
Outline: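 Multiplexed viability read: CellTiter-Glo luminescence, 30 min RT, following LiveBLAzer FRET measurement on PR-UAS-bla HEK293T cells exposed to compounds 16 hr.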

[14] = qHTS assay to identify small molecule antagonists of the TGF-beta/Smad signaling pathway - cell viability counter screen (AID 1346824); further: nearly all actives have a fitted effect of over 50% in size
Outline: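 Cytotoxicity counter-screen run in the same wells as the beta-lactamase Smad reporter read: CellTiter-Glo luminescence after 30 min at room temperature. HEK 293T SBE-bla cells had 5 hr compound exposure at 37 C with TGF-beta1 (0.25 ng/mL stock).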

[15] = qHTS assay to identify small molecule agonists of the TGF-beta/Smad signaling pathway - cell viability counter screen (AID 1346829); further: top concentration of the series differs between compounds; nearly all actives have a fitted effect of over 45% in size
Outline: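 After overnight seating at 37 C and 5% CO2, reporter cells got compounds for 5 hr and FRET substrate for 2 hr; cell viability then came from CellTiter-Glo luminescence.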

[16] = qHTS assay to identify small molecule agonists of the TGF-beta/Smad signaling pathway (AID 1346859; active means well fitted activation curve with a large enough effect in the signal ratio in the repeat runs, not every such curve was filed as active; the % refers to the signal ratio; further: series mostly up to about 77 µM)
Outline: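 Screening used HEK 293T SBE-bla cells at 4,000/well. Test agents: 5 hr, 37 C. Detection: FRET substrate, 2 hr RT, then excitation 405 nm with emissions at 460 and 530 nm.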

[17] = biological target: Thyrotropin-releasing hormone receptor (Homo sapiens) (UniProt P34981); assay: qHTS assay to identify small molecule antagonists of the thyrotropin-releasing hormone receptor (TRHR) signaling pathway (AID 1346877; active means well fitted inhibition curve with a large enough effect in the repeat runs, not every such curve was filed as active; further: series mostly up to about 51 µM)
Outline: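 Cells (TRHR-HEK293) are plated and kept 18 h at 37 °C/5% CO2. A calcium-sensitive dye is added for 2 h, compound follows for 5 min at room temperature, and TRH is then given at 1 nM final.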

[18] = Human pregnane X receptor (PXR) small molecule agonists, qHTS cell viability counter screen (AID 1346977); further: nearly all actives have a fitted effect of over 50% in size
Outline: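 In each well, the PXR reporter HepG2 line was checked for viability: CellTiter-Fluor reagent added 23hr post-dosing, fluorescence read after 1hr incubation at 37C.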

[19] = Caspase-3/7 induction in HepG2 cells by small molecules, qHTS assay (AID 1346978); further: nearly all actives have a fitted effect of over 15% in size
Outline: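 Caspase-3/7 induction was measured by Caspase-Glo 3/7 luminescence (30 min, room temperature) after a 17 hr compound exposure of wild-type HepG2 cells seeded at 2,000 per well and pre-incubated 5 hr.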

[20] = biological target: Thyrotropin-releasing hormone receptor (Homo sapiens) (UniProt P34981); assay: qHTS assay to identify small molecule agonists of the thyrotropin-releasing hormone receptor (TRHR) signaling pathway (AID 1346891; calls by dose curve; further: series mostly up to about 58 µM)
Outline: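 Readout was intracellular calcium fluorescence in TRHR-Hek293 cells. Cells were incubated 18 h, dye-loaded 2 h at 37 °C, and treated with compound in agonist mode.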

Sequence of Estrogen receptor (Homo sapiens) (P03372 whole entry, looked up): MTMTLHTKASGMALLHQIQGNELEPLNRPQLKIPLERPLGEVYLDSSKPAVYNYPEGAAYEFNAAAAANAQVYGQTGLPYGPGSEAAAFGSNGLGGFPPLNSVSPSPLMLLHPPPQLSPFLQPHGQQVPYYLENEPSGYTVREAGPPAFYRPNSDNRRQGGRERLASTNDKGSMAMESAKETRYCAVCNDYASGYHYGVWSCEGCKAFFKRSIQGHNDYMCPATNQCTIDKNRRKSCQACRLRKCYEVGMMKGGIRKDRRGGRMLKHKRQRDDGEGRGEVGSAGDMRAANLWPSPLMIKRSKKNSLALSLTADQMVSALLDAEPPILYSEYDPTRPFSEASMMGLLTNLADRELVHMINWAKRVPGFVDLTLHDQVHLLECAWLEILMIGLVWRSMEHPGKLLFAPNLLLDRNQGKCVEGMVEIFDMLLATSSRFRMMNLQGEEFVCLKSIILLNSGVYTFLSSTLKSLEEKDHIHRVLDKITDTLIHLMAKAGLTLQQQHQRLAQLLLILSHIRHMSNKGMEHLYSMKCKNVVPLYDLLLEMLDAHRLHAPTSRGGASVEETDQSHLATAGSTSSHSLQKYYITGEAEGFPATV
Sequence of Thyrotropin-releasing hormone receptor (Homo sapiens) (P34981 whole entry, looked up): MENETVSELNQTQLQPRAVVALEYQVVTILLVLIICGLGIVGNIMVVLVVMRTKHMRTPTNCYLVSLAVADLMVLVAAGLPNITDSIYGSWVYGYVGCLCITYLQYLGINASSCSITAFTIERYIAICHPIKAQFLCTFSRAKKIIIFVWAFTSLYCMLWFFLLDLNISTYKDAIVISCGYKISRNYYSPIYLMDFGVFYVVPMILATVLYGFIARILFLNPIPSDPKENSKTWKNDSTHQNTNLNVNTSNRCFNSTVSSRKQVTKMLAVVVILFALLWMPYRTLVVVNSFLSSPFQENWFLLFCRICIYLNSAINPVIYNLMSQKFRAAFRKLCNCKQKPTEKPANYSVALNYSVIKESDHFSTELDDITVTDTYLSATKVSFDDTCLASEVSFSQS
Sequence of Estrogen receptor beta (Homo sapiens) (Q92731 whole entry, looked up): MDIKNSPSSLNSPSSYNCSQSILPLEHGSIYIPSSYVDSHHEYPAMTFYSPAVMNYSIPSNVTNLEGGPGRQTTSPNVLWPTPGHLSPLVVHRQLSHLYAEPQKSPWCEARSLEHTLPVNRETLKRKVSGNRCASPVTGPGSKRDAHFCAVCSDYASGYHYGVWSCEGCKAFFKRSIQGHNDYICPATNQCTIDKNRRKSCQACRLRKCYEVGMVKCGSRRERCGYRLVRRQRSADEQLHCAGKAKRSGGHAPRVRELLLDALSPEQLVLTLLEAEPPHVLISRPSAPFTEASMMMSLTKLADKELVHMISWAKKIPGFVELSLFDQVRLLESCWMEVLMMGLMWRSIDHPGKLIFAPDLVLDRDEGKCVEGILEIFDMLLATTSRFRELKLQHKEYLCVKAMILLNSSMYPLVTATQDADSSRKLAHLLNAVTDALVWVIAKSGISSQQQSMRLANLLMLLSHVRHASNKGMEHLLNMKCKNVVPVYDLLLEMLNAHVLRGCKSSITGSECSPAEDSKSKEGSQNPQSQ
Sequence of Androgen receptor (Homo sapiens) (P10275 whole entry, looked up): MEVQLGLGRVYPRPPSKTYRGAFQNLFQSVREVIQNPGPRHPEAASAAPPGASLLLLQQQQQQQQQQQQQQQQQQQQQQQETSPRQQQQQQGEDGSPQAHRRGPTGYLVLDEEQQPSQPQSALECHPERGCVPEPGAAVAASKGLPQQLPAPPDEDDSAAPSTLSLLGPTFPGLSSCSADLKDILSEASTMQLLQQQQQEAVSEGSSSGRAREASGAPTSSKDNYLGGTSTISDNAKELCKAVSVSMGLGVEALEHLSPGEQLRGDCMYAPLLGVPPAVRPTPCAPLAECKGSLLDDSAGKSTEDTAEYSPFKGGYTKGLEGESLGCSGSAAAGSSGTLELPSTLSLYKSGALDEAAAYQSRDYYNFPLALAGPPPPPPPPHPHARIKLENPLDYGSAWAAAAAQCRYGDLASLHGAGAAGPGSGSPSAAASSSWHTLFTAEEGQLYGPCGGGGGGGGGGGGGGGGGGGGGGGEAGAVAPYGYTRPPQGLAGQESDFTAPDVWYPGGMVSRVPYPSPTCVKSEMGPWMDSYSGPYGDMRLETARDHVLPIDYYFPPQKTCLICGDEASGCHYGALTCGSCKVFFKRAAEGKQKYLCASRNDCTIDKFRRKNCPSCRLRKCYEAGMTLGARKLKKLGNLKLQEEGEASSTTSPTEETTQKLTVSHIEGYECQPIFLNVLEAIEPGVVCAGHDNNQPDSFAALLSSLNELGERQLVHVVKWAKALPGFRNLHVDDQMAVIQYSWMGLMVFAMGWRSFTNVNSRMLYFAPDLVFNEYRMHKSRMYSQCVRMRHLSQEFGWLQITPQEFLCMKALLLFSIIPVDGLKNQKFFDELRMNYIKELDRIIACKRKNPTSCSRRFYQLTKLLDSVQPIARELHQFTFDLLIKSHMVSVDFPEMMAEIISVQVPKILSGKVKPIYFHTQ
Sequence of Progesterone receptor (Homo sapiens) (P06401 whole entry, looked up): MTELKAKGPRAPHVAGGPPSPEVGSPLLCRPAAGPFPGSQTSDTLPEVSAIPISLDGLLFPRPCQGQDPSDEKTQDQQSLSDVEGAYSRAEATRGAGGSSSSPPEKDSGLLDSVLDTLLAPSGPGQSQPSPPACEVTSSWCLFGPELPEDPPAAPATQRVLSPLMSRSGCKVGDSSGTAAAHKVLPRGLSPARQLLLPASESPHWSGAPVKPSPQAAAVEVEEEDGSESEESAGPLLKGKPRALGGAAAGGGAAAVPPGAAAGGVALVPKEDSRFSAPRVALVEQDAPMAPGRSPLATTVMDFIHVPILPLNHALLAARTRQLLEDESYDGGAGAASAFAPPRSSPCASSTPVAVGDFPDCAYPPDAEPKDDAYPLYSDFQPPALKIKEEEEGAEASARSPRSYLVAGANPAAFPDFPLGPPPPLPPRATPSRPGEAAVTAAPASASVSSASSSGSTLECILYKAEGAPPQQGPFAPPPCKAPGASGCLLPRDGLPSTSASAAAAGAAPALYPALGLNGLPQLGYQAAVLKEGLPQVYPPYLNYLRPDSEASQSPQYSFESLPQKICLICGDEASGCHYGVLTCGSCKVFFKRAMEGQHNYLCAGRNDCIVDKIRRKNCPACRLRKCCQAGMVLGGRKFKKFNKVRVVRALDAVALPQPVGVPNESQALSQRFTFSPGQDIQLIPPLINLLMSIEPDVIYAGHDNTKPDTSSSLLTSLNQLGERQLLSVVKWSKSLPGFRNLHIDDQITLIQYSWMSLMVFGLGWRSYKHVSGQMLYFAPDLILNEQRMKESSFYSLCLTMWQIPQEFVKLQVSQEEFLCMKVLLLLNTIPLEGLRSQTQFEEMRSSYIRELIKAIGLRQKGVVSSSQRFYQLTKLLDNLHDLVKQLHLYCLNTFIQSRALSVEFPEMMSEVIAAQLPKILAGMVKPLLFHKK
Sequence of Thyrotropin receptor (Homo sapiens) (P16473 whole entry, looked up): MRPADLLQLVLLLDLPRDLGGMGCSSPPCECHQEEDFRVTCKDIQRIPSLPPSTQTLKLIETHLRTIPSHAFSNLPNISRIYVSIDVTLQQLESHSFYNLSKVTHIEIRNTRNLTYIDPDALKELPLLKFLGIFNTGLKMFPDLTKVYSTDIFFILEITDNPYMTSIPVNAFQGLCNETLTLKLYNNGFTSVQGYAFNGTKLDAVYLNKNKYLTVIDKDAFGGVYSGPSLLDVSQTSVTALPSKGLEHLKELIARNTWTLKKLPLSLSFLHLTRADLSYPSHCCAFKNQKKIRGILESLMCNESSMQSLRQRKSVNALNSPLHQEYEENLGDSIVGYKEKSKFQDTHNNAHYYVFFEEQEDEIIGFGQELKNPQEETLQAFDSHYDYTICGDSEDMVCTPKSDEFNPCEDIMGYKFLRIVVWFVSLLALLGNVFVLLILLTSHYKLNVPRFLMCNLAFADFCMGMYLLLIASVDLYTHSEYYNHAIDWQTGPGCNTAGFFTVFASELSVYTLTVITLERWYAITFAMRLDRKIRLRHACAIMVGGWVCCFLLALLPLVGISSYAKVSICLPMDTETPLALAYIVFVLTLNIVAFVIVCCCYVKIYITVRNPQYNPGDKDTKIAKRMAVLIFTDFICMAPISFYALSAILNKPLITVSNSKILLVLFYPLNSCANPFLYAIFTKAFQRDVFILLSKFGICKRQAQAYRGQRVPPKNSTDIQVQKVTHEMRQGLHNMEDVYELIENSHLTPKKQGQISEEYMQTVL

Row | Compound | Potency [1] | Potency [2] | Potency [3] | Potency [4] | Potency [5] | Potency [6] | outcome [7] | Potency [8] | Potency [9] | outcome [10] | Potency [11] | Potency [12] | Potency [13] | Potency [14] | Potency [15] | Potency [16] | Potency [17] | Potency [18] | Potency [19] | Potency [20]
1 | c1ccc2c(c1)CCC2 | inactive | inactive | inactive | inactive | inactive | inactive | inactive | inactive | inactive | inactive | inactive | inactive | inactive | inactive | inactive | inactive | inactive | inactive | inactive | –
2 | Clc1cc(Cl)c(-c2c(Cl)c(Cl)cc(Cl)c2Cl)cc1Cl | inactive | inactive | inactive | inactive | inactive | – | inactive | inactive | inactive | inactive | inactive | inactive | inactive | inactive | inactive | inactive | – | inactive | – | –
3 | Cc1cc(=O)[nH]c(=O)[nH]1 | inactive | inactive | inactive | – | inactive | inactive | inactive | inactive | inactive | inactive | inactive | inactive | inactive | inactive | inactive | inactive | inactive | inactive | inactive | inactive
4 | CC(C)CCOCCC(C)C | inactive | inactive | inactive | inactive | inactive | inactive | inactive | inactive | inactive | inactive | inactive | inactive | inactive | inactive | inactive | inactive | – | inactive | inactive | –
5 | CCN(CC)CCOC(=O)C1(C2CCCCC2)CCCCC1 | inactive | inactive | 26.6 µM (active) | inactive | – | inactive | inactive | 29.8 µM (active) | inactive | inactive | inactive | – | – | – | – | inactive | – | – | – | –
6 | C=CC/C=C/C/C=C/C/C=C/C | inactive | inactive | inactive | inactive | inactive | – | inactive | inactive | inactive | inactive | inactive | inactive | inactive | inactive | inactive | inactive | – | inactive | inactive | inactive
7 | COc1ccccc1C=O | inactive | inactive | inactive | inactive | inactive | inactive | inactive | inactive | – | inactive | inactive | inactive | inactive | inactive | inactive | inactive | – | – | inactive | –
